Test results taken from PubChem BioAssay AID1159580 (chemical genetic matrix, 2015).
Among all 5,500 compounds or so, about 2,000 (36%) were called active. Another 18% or so got no clear call; they are omitted. Cut-off read from the data, not from the text of the source: active = normalized growth mostly below about 0.91 (no sharp cut-off); inconclusive = no clear call, values can overlap the other calls; inactive = mostly above about 0.92. The list shows a part of the results.

Experiment: chemical genetic growth profiling, strain panel (AID 1159580);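 note: tested at 20 µM; growth read once vehicle control cultures reached saturation at 30 °C; 1 = growth at the plate median or of vehicle wells; lower values mean less growth of the strain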
Conditions: growth OD
[1] = S. cerevisiae deletion strains, locus YGR078C, strain PAC10, stronger effect = lower value
[2] = S. cerevisiae deletion strains, locus YMR307W, strain GAS1, stronger effect = lower value
[3] = S. cerevisiae deletion strains, locus YNL153C, strain GIM3, stronger effect = lower value
[4] = S. cerevisiae deletion strains, locus YNL322C, strain KRE1, stronger effect = lower value
[5] = S. cerevisiae deletion strains, locus YPL055C, strain LGE1, stronger effect = lower value
[6] = S. cerevisiae deletion strains, locus YPL241C, strain CIN2, stronger effect = lower value
[7] = S. cerevisiae deletion strains, locus YAL013W, strain DEP1, stronger effect = lower value
[8] = S. cerevisiae deletion strains, locus YBR229C, strain ROT2, stronger effect = lower value
[9] = S. cerevisiae deletion strains, locus YCL061C, strain MRC1, stronger effect = lower value
[10] = S. cerevisiae deletion strains, locus YDL101C, strain DUN1, stronger effect = lower value
[11] = S. cerevisiae deletion strains, locus YDL134C, strain PPH21, stronger effect = lower value
[12] = S. cerevisiae deletion strains, locus YDR150W, strain NUM1, stronger effect = lower value
[13] = S. cerevisiae deletion strains, locus YEL061C, strain CIN8, stronger effect = lower value
[14] = S. cerevisiae deletion strains, locus YHR030C, strain SLT2, stronger effect = lower value
[15] = S. cerevisiae deletion strains, locus YHR087W, strain rtc3, stronger effect = lower value
[16] = S. cerevisiae deletion strains, locus YJR043C, strain POL32, stronger effect = lower value
[17] = S. cerevisiae deletion strains, locus YJR075W, strain HOC1, stronger effect = lower value
[18] = S. cerevisiae deletion strains, locus YKL190W, strain CNB1, stronger effect = lower value
[19] = S. cerevisiae deletion strains, locus YLR039C, strain RIC1, stronger effect = lower value
[20] = S. cerevisiae deletion strains, locus YLR058C, strain SHM2 (second series), stronger effect = lower value
[21] = S. cerevisiae deletion strains, locus YLR085C, strain ARP6, stronger effect = lower value
[22] = S. cerevisiae deletion strains, locus YLR262C, strain YPT6, stronger effect = lower value
[23] = S. cerevisiae deletion strains, locus YML094W, strain GIM5, stronger effect = lower value
[24] = S. cerevisiae deletion strains, locus YMR219W, strain ESC1, stronger effect = lower value
[25] = S. cerevisiae deletion strains, locus YMR263W, strain SAP30, stronger effect = lower value
[26] = S. cerevisiae deletion strains, locus YNL298W, strain CLA4 (second series), stronger effect = lower value
[27] = S. cerevisiae deletion strains, locus YNR030W, strain Alg12, stronger effect = lower value
[28] = S. cerevisiae deletion strains, locus YPR135W, strain CTF4, stronger effect = lower value

Measured: normalized growth

OCc1cnc[nH]1
inactive: S. cerevisiae deletion strains, locus YAL040C, strain CLN3, stronger effect = lower value 0.98 | S. cerevisiae deletion strains, locus YCL061C, strain MRC1 (second series), stronger effect = lower value 1 | S. cerevisiae deletion strains, locus YDR363W, strain ESC2, stronger effect = lower value 1.01 | S. cerevisiae deletion strains, locus YER002W, strain NOP16, stronger effect = lower value 1.03 | [1] 1.01 | S. cerevisiae deletion strains, locus YGR229C, strain SMI1, stronger effect = lower value 0.987 | [2] 1 | [3] 1.05 | S. cerevisiae deletion strains, locus YNL175C, strain NOP13, stronger effect = lower value 1.02 | S. cerevisiae deletion strains, locus YNL197C, strain WHI3, stronger effect = lower value 1.01 | S. cerevisiae deletion strains, locus YNL224C, strain SQS1, stronger effect = lower value 1.01 | [4] 1 | S. cerevisiae deletion strains, locus YOR083W, strain WHI5 (second series), stronger effect = lower value 0.989 | [5] 1.01 | [6] 1.01

N#Cc1c(F)cccc1Oc1ccc(F)cc1
inactive: [7] 0.999 | [8] 0.957 | [9] 1.01 | [10] 0.98 | [11] 0.986 | [12] 0.941 | [13] 0.966 | [1] 0.971 | [14] 0.848 | [15] 0.948 | [16] 0.999 | [17] 0.946 | [18] 0.972 | [19] 0.851 | [20] 0.979 | [21] 0.941 | [22] 0.907 | [23] 0.97 | [24] 0.971 | [25] 0.998 | [2] 0.891 | [3] 0.991 | [26] 0.928 | [4] 0.962 | [27] 0.986 | [5] 0.956 | [6] 0.978 | [28] 0.905

N#Cc1ncc(C(F)(F)F)cc1Oc1ccc(Cl)cc1
inactive: [14] 0.843 | [23] 0.907 | [25] 0.913 | [2] 1.01 | [28] 0.889
active: [7] 0.921 | [8] 0.789 | [9] 0.898 | [10] 0.868 | [12] 0.799 | [13] 0.903 | [1] 0.708 | [15] 0.745 | [16] 0.911 | [17] 0.594 | [18] 0.842 | [19] 0.694 | [20] 0.829 | [21] 0.595 | [22] 0.658 | [24] 0.814 | [3] 0.892 | [26] 0.709 | [4] 0.849 | [27] 0.737 | [5] 0.751 | [6] 0.844 | S. cerevisiae strains, strain wild type, stronger effect = lower value 0.851

Cc1cccc(C(=O)O)c1O
inactive: [7] 1.01 | S. cerevisiae deletion strains, locus YBR021W, strain FUR4, stronger effect = lower value 0.997 | [8] 1.02 | S. cerevisiae deletion strains, locus YCL029C, strain bik1, stronger effect = lower value 1.02 | S. cerevisiae deletion strains, locus YDL035C, strain GPR1, stronger effect = lower value 0.999 | S. cerevisiae deletion strains, locus YDL074C, strain BRE1, stronger effect = lower value 1.02 | [10] 1.02 | [11] 1.01 | S. cerevisiae deletion strains, locus YDL185W, strain tfp1, stronger effect = lower value 1.02 | S. cerevisiae deletion strains, locus YDL192W, strain arf1, stronger effect = lower value 1.01 | S. cerevisiae deletion strains, locus YDR101C, strain arx1, stronger effect = lower value 1.01 | S. cerevisiae deletion strains, locus YDR162C, strain NBP2, stronger effect = lower value 1.02 | S. cerevisiae deletion strains, locus YDR318W, strain mcm21, stronger effect = lower value 1.02 | S. cerevisiae deletion strains, locus YDR388W, stronger effect = lower value 1.02 | S. cerevisiae deletion strains, locus YDR502C, strain sam2, stronger effect = lower value 1.01 | [13] 1.01 | S. cerevisiae deletion strains, locus YER110C, stronger effect = lower value 1.01 | S. cerevisiae deletion strains, locus YER155C, strain BEM2, stronger effect = lower value 1 | S. cerevisiae deletion strains, locus YER167W, strain BCK2, stronger effect = lower value 1.01 | S. cerevisiae deletion strains, locus YGL078C, strain dbp3, stronger effect = lower value 1 | S. cerevisiae deletion strains, locus YGL086W, strain mad1, stronger effect = lower value 1.01 | S. cerevisiae deletion strains, locus YGL248W, strain PDE1, stronger effect = lower value 1.02 | [1] 1.01 | S. cerevisiae deletion strains, locus YGR135W, strain pre9, stronger effect = lower value 1.02 | S. cerevisiae deletion strains, locus YGR252W, strain gcn5, stronger effect = lower value 1 | [14] 1.02 | S. cerevisiae deletion strains, locus YHR079C, strain IRE1 (second series), stronger effect = lower value 1.01 | S. cerevisiae deletion strains, locus YHR094C, strain hxt1, stronger effect = lower value 1.01 | S. cerevisiae deletion strains, locus YHR129C, strain ARP1, stronger effect = lower value 1.01 | S. cerevisiae deletion strains, locus YHR200W, strain rpn10, stronger effect = lower value 1.02 | S. cerevisiae deletion strains, locus YIL066C, strain RNR3, stronger effect = lower value 1.02 | S. cerevisiae deletion strains, locus YIL073C, strain SPO22, stronger effect = lower value 1.02 | S. cerevisiae deletion strains, locus YIL125W, strain kgd1, stronger effect = lower value 1.01 | S. cerevisiae deletion strains, locus YIR030C, strain dcg1, stronger effect = lower value 1.02 | S. cerevisiae deletion strains, locus YJL095W, strain BCK1, stronger effect = lower value 1.02 | S. cerevisiae deletion strains, locus YJL134W, strain LCB3, stronger effect = lower value 1.01 | S. cerevisiae deletion strains, locus YJL168C, strain set2, stronger effect = lower value 1 | S. cerevisiae deletion strains, locus YJL187C, strain SWE1 (second series), stronger effect = lower value 1.02 | [16] 1.01 | S. cerevisiae deletion strains, locus YKL009W, strain mrt4, stronger effect = lower value 0.968 | S. cerevisiae deletion strains, locus YKL068W, stronger effect = lower value 1 | S. cerevisiae deletion strains, locus YKL085W, strain MDH1 (second series), stronger effect = lower value 1 | S. cerevisiae deletion strains, locus YKL085W, strain MDH1, stronger effect = lower value 1 | S. cerevisiae deletion strains, locus YKR001C, strain vps1, stronger effect = lower value 1.02 | [19] 0.993 | S. cerevisiae deletion strains, locus YLR058C, strain SHM2, stronger effect = lower value 1.02 | S. cerevisiae deletion strains, locus YLR102C, strain apc9, stronger effect = lower value 1.01 | [22] 1.04 | S. cerevisiae deletion strains, locus YLR268W, strain sec22, stronger effect = lower value 1.03 | S. cerevisiae deletion strains, locus YLR330W, strain CHS5, stronger effect = lower value 1.01 | S. cerevisiae deletion strains, locus YLR342W, strain FKS1 (second series), stronger effect = lower value 0.995 | S. cerevisiae deletion strains, locus YLR371W, strain rom2, stronger effect = lower value 1.02 | S. cerevisiae deletion strains, locus YLR418C, strain cdc73, stronger effect = lower value 1.05 | S. cerevisiae deletion strains, locus YML016C, strain PPZ1, stronger effect = lower value 1.01 | S. cerevisiae deletion strains, locus YML032C, strain rad52, stronger effect = lower value 1.02 | S. cerevisiae deletion strains, locus YML124C, strain tub3, stronger effect = lower value 1.02 | S. cerevisiae deletion strains, locus YMR078C, strain ctf18, stronger effect = lower value 1.02 | S. cerevisiae deletion strains, locus YMR223W, strain ubp8, stronger effect = lower value 1.02 | [2] 0.975 | S. cerevisiae deletion strains, locus YNL067W, strain RPL9B, stronger effect = lower value 1.02 | [3] 1.01 | S. cerevisiae deletion strains, locus YNL233W, strain BNI4, stronger effect = lower value 1.02 | S. cerevisiae deletion strains, locus YNL250W, strain rad50, stronger effect = lower value 1.02 | S. cerevisiae deletion strains, locus YNL271C, strain bni1, stronger effect = lower value 1 | S. cerevisiae deletion strains, locus YNL298W, strain CLA4, stronger effect = lower value 0.996 | S. cerevisiae deletion strains, locus YNL307C, strain MCK1, stronger effect = lower value 1.02 | [4] 1.01 | S. cerevisiae deletion strains, locus YNR052C, strain pop2, stronger effect = lower value 1.03 | S. cerevisiae deletion strains, locus YOL012C, strain htz1 0.786 | S. cerevisiae deletion strains, locus YOL147C, strain pex11, stronger effect = lower value 1.01 | S. cerevisiae deletion strains, locus YOR061W, strain CKA2, stronger effect = lower value 1.01 | S. cerevisiae deletion strains, locus YOR069W, strain VPS5, stronger effect = lower value 1.02 | S. cerevisiae deletion strains, locus YOR136W, strain idh2, stronger effect = lower value 1.01 | S. cerevisiae deletion strains, locus YOR144C, strain elg1, stronger effect = lower value 1.01 | S. cerevisiae deletion strains, locus YOR184W, strain ser1, stronger effect = lower value 1.02 | S. cerevisiae deletion strains, locus YOR316C, strain cot1, stronger effect = lower value 1.02 | [5] 1.01 | [6] 1.01 | S. cerevisiae deletion strains, locus YPR119W, strain clb2, stronger effect = lower value 1.01 | S. cerevisiae deletion strains, locus YPR141C, strain kar3, stronger effect = lower value 1.01 | S. cerevisiae deletion strains, locus YPR163C, strain tif3, stronger effect = lower value 1.02 | S. cerevisiae deletion strains, locus YPR167C, strain met16, stronger effect = lower value 1.01 | S. cerevisiae deletion strains, strain wtn01, stronger effect = lower value 1
